This note sets out measurements from PubChem BioAssay AID2391 (Southern Research Specialized Biocontainment Screening …, 2010).

SMILES strings stand for the structures. About 410 (0.13%) of roughly 310,000 compounds were called active. About 2% were inconclusive and are not listed. How the calls were made is not given here. Not all results are given here. Entries with a potency or affinity are not part of this list.

A short description of the assay: RSV antiviral activity via CPE protection, HEp-2 cells, primary 10 µM value included (AID 2391). The conditions noted are these: RSV-induced CPE inhibition, at 10 µM, active compounds read high.
Consider `Cc1cc2c(cc1S(=O)(=O)Nc1cccc(C)c1C)n(C)c(=O)c(=O)n2C`, for which the CPE inhibition is -1.46% (inactive).

Regarding `CN(C)S(=O)(=O)c1cccc(NC(=O)COC(=O)CCC(=O)c2cccs2)c1`, the CPE inhibition is -1.26% (inactive).

For `Cc1ccc(S(=O)(=O)NNC(=O)Nc2ccc(C)c(C)c2)c(C)c1`, the CPE inhibition is 1.56% (inactive).

Take `COc1cccc(CN2C(=O)C3CCCN3c3ccc(S(=O)(=O)N4CCOCC4)cc32)c1` (stereo not drawn): the CPE inhibition was 15.8% (inactive).

In the case of `COc1ccc(CCNC(=O)c2ccc([N+](=O)[O-])cc2)cc1`, the CPE inhibition is 0.4% (inactive).

Consider `COc1ccc(CCNC(=O)c2ccc(-c3ccc([N+](=O)[O-])cc3)o2)cc1OC`, for which the CPE inhibition is 3.03% (inactive).

In the case of `COC(=O)c1ccccc1OC(=O)c1cc2ccccc2oc1=O`, the CPE inhibition was -0.19% (inactive).

On to `Nc1nc(SCC(=O)c2ccc(F)cc2)n[nH]1`, for which the CPE inhibition is 0.71% (inactive).

Turning to `O=C(CNc1ccccc1)N/N=C/c1cn(-c2ccccc2)nc1-c1ccccc1`, the CPE inhibition was 6.81% (inactive).

Consider `O=C(CNc1cccc(C(F)(F)F)c1)N/N=C/c1ccccc1C(=O)O`, for which the CPE inhibition was 1.07% (inactive).

Regarding `CCOC(=O)N1CCN(C(=O)COc2ccc3c(c2)C(=O)CC(C)(C)O3)CC1`, the CPE inhibition was 1.7% (inactive).

Consider `COc1ccc(C(C(=O)NC2CCCC2)N(C(=O)c2snc(C(N)=O)c2N)c2ccccc2OC)cc1OC` (stereo not drawn), for which the CPE inhibition is 17.8% (inactive).

Take `Cc1ccc(N(C(=O)c2snc(C(N)=O)c2N)C(C(=O)NC2CCCC2)c2ccncc2)cc1` (stereo not drawn): the CPE inhibition was 0.36% (inactive).

With `COc1ccc(C(C(=O)NC2CCCC2)N(C(=O)c2snc(C(N)=O)c2N)C2CCCC2)cc1OC` (stereo not drawn), the CPE inhibition was 3.34% (inactive).

With `COc1cc(C(C(=O)NC2CCCC2)N(C(=O)c2snc(C(N)=O)c2N)c2ccccc2)cc(OC)c1OC` (stereo not drawn), the CPE inhibition is 1.74% (inactive).

Regarding `Cc1ccc(C(CCN(Cc2ccccc2)C(=O)c2ccco2)c2ccco2)cc1` (stereo not drawn), the CPE inhibition was 6.53% (inactive).

For `Cc1cccc(CSc2nc3sc(C)c(C)c3c(=O)n2Cc2ccco2)c1`, the CPE inhibition is 13.2% (inactive).

Regarding `COCCn1c(SCC(=O)Nc2ccc(Cl)cn2)nc2ccccc21`, the CPE inhibition is -1.02% (inactive).

Take `COc1ccc(-n2c(SC(C)C(=O)Nc3ncc(Cl)cc3Cl)nc3ccccc32)cc1` (stereo not drawn): the CPE inhibition was 15.9% (inactive).

Turning to `Cc1ccc(-n2c(SCC(=O)Nc3cccc(S(N)(=O)=O)c3)nc3ccccc32)cc1`, the CPE inhibition was 1.64% (inactive).

Take `COc1ccc(-n2c(SCC(=O)Nc3ncc(Cl)cc3Cl)nc3ccccc32)cc1`: the CPE inhibition is 18.7% (inactive).

On to `O=C(CSc1nnc2ccccn12)Nc1ncc(Cl)cc1Cl`, for which the CPE inhibition is 4.23% (inactive).

In the case of `Cc1cc(SCC(=O)Nc2ncc(Cl)cc2Cl)nc2ccccc12`, the CPE inhibition was 5.54% (inactive).

As to `CC(=O)N[C@@H](Cc1ccc(O)cc1)CN1C(N)=NC[C@@H]1CC(C)C`, the CPE inhibition was -0.28% (inactive).

Take `O=C(COc1cccc2c1CCNC2=O)Nc1cccc(C(F)(F)F)c1`: the CPE inhibition was 1.19% (inactive).

With `C/C(=N/OC(=O)C1CC12CCC2)c1ccc(Br)cc1` (stereo not drawn), the CPE inhibition is 2.98% (inactive).

Regarding `CCOC(=O)C1CCN(C(=O)CC(C)S(=O)(=O)c2ccc3c(c2)NC(=O)CO3)CC1` (stereo not drawn), the CPE inhibition was 7% (inactive).

For `CCOc1ccc(S(=O)(=O)Nc2ccc(F)cc2)c(C)c1C`, the CPE inhibition was 6.57% (inactive).

Consider `Cc1cccc(C)c1OCc1cc(C(=O)N2CCN(C3CCCC3)CC2)no1`, for which the CPE inhibition was 0.09% (inactive).

With `O=C(Oc1ccc(-c2nnco2)cc1)N1CCCCC1`, the CPE inhibition was 2.35% (inactive).

Consider `OCCNc1c2ccccc2nc2c(F)c(F)c(F)c(F)c12`, for which the CPE inhibition was -1.66% (inactive).

Regarding `CCCNc1c(F)c(F)c2c(C)c3ccccc3nc2c1F`, the CPE inhibition was -1.87% (inactive).

Turning to `CCOc1ccc(C2=C/C(=C/c3cccnc3)C(=O)O2)cc1`, the CPE inhibition is 1.93% (inactive).

Turning to `COc1ccc(OC)c(CCNC(=O)CN2C(=O)CCSc3ccccc32)c1`, the CPE inhibition is -3.24% (inactive).

`Cc1ccc2nc(-c3cccc(N)c3)[nH]c2c1`: the CPE inhibition was 2.27% (inactive).

Consider `Cc1ccc2[nH]c(-c3cccc(F)c3)cc(=O)c2c1`, for which the CPE inhibition is -0.29% (inactive).

As for `Cc1cccc(-c2nc(CS(=O)CC(=O)NCCc3ccccc3)c(C)o2)c1` (stereo not drawn), the CPE inhibition was 0.05% (inactive).

Regarding `COCc1[nH]nc2c1C1(C(=O)N(C)c3ccccc31)C(C#N)=C(N)O2` (stereo not drawn), the CPE inhibition was 2.9% (inactive).

Take `O=C1c2ccccc2C(=O)N1CCc1csc(-c2ccccc2)n1`: the CPE inhibition was 3.44% (inactive).

With `O=C1c2ccccc2C(=O)N1CCc1csc(-c2ccc(F)cc2)n1`, the CPE inhibition was 2.17% (inactive).

`CCSc1nc(O)cc(=O)n1-c1ccc(OC)cc1`: the CPE inhibition is -0.46% (inactive).

`CC(NC(=O)c1nn(C)c(=O)c2ccccc12)c1ccc(F)cc1` (stereo not drawn): the CPE inhibition was 1.39% (inactive).

Regarding `O=C(Nc1sc2c(c1C(=O)O)CCCCC2)c1ccccc1`, the CPE inhibition is 2.56% (inactive).

As for `O=C(/C=C/c1ccco1)Nc1sc2c(c1C(=O)O)CCC2`, the CPE inhibition was 3.96% (inactive).

On to `O=C(O)CCC(=O)Nc1sc2c(c1C(=O)NCc1ccccc1)CCCC2`, for which the CPE inhibition is 1.43% (inactive).

`O=C(/C=C/c1cccs1)Nc1sc2c(c1C(=O)O)CCCC2`: the CPE inhibition was 16.6% (inactive).

On to `Cn1cnnc1Sc1cc(N2CCN(S(=O)(=O)c3ccccc3)CC2)ccc1[N+](=O)[O-]`, for which the CPE inhibition is 2.72% (inactive).

Take `Cc1ccc(S(=O)(=O)N2CCN(c3ccc([N+](=O)[O-])c(Sc4nncn4C)c3)CC2)cc1`: the CPE inhibition was 2% (inactive).

For `Cc1ccc(C(=O)COC(=O)c2ccncc2)cc1[N+](=O)[O-]`, the CPE inhibition is 1.18% (inactive).

Turning to `CCCCCCCN1C/C=C\C(c2ccc(OC)cc2)N(Cc2ccc(F)cc2)C(=O)[C@H]1Cc1ccccc1` (stereo partly drawn), the CPE inhibition was 0.33% (inactive).

`CCN(CC(=O)NCc1ccccn1)S(=O)(=O)c1cc(Cl)ccc1Cl`: the CPE inhibition is -1.64% (inactive).

Regarding `Cc1ccc2[nH]c3c(=O)[nH]ncc3c2c1`, the CPE inhibition is -1.42% (inactive).

With `CCNC(=O)C1CN(S(=O)(=O)c2ccccc2)CCN1S(=O)(=O)c1ccccc1` (stereo not drawn), the CPE inhibition was -2.71% (inactive).

Regarding `CC(C)(C)NC(=O)C1CN(S(=O)(=O)c2ccccc2)CCN1S(=O)(=O)c1ccccc1` (stereo not drawn), the CPE inhibition is 0.62% (inactive).

In the case of `CCCCn1c(N)c(N(CC(C)C)C(=O)c2c(CC)noc2C)c(=O)[nH]c1=O`, the CPE inhibition was -1.37% (inactive).

As for `C/C(N)=C(/C#N)C(=O)COC(=O)c1cccc2ccccc12`, the CPE inhibition was 4.13% (inactive).

For the compound `Cc1cc(C(=O)OCC(N)=O)c(C)n1-c1ccccc1`, the CPE inhibition is -3.46% (inactive).

For the compound `C/C(N)=C(/C#N)C(=O)COC(=O)c1ccccc1Oc1ccccc1`, the CPE inhibition was 2.44% (inactive).

Take `C/C(N)=C(/C#N)C(=O)COC(=O)c1cc2c(s1)CCC(C)C2` (stereo not drawn): the CPE inhibition is 5.48% (inactive).

In the case of `C/C(N)=C(/C#N)C(=O)COC(=O)C(c1ccccc1)c1ccccc1`, the CPE inhibition was 0.91% (inactive).

On to `Cc1cc(C(=O)COC(=O)c2ccc[nH]c2=O)c(C)n1-c1ccc(F)cc1`, for which the CPE inhibition was 2.01% (inactive).

As for `C/C(N)=C(/C#N)C(=O)COC(=O)c1ccccc1O`, the CPE inhibition was 1.5% (inactive).

As for `CNC(=O)COC(=O)c1cc2c(s1)CCCC2`, the CPE inhibition was 1.88% (inactive).
